Only some compounds are listed: those with a hit (about 4% of all), similar ones and a draw of the others.
TROY NFkB inh: inhibitors of TROY-dependent NF-kB signaling; Q293 LMP1-TROYcd NF-kB luciferase reporter, 4 h; inhibition, % at 10 µM; 0.98% of 360,000 active; AID 1347056;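 active means compounds whose plate-normalised and pattern-corrected inhibition of the luciferase reporter signal at the single screening dose is 50% or more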
HIF-2a block: blocks HIF-2a reporter activity; 786-0 RCC cells HIF-2a reporter, luciferase luminescence, overnight; inhibition, % at 18.8 µM; 0.72% of 360,000 active; AID 624352;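 active means inhibition of the luminescence signal of 40% or more relative to plate controls, in a single-dose primary screen at 18.75 µM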
KKLEB cytotox: CF airway cell cytotoxicity counter-screen | KKLEB CF airway cells viability, ATPlite luminescence, overnight; stronger effect = lower value; cells stimulated with P. aeruginosa culture filtrate | activity change (cytotoxicity), % at 5 µM | 0.36% of 360,000 active | AID 602141;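 active means corrected activity change at or below -50% at 5 µM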
Peg3 prom inh: inhibitors of Peg3 promoter; HeLa PEG-Prom luciferase reporter, luminescence, overnight; inhibition, % at 20 µM; 1.7% of 360,000 active; AID 588405;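 active means inhibition of at least 50% at 20 µM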
CF NFkB inh: blocks PAF-induced NF-kB reporter in cystic fibrosis cells | KKLEB NF-kB-GFP reporter, GFP fluorescence overnight | inhibition, % at 5 µM | 0.86% of 360,000 active;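 active means at least 50% inhibition at 5 µM, scaled per plate between neutral and stimulator controls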;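 further: PAF is a Pseudomonas aeruginosa culture filtrate used as stimulus; plate controls were PAF-stimulated DMSO wells for no effect and unstimulated DMSO wells for full effect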
TWEAK-Fn14 inh: blocks TWEAK-Fn14 interaction in a reporter cell assay. 2% of 360,000 active. TWEAK-stimulated Fn14 reporter cells, luciferase luminescence, 8 h. inhibition, % at 10 µM; in the data active means inhibition above about 50%
Mdm2-MdmX confirm: confirmation of inhibitors of human Mdm2/MdmX interaction, set 2. shares compounds with HIF-2a block. SaOS-2 split-luciferase Mdm2/MdmX complementation, luminescence. inhibition, % at 8 µM. 99% of 740 active. AID 504601;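 active means mean inhibition of the luminescence signal across two replicates at or above 26 percent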
Target sequence (O15151 whole entry, looked up): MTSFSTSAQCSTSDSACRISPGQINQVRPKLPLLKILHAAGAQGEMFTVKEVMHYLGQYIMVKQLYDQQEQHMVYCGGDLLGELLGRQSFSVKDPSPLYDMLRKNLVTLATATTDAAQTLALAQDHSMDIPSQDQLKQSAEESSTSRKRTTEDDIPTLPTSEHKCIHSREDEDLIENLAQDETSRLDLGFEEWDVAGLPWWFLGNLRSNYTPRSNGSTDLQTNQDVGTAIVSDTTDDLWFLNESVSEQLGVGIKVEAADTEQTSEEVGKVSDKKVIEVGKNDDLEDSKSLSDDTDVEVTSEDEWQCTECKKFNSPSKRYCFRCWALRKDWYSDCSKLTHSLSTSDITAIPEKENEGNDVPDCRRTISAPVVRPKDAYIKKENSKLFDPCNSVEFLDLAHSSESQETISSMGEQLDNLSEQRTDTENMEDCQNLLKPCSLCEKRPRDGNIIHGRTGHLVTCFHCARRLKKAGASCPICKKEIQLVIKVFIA
Target sequence (Q00987 whole entry, looked up): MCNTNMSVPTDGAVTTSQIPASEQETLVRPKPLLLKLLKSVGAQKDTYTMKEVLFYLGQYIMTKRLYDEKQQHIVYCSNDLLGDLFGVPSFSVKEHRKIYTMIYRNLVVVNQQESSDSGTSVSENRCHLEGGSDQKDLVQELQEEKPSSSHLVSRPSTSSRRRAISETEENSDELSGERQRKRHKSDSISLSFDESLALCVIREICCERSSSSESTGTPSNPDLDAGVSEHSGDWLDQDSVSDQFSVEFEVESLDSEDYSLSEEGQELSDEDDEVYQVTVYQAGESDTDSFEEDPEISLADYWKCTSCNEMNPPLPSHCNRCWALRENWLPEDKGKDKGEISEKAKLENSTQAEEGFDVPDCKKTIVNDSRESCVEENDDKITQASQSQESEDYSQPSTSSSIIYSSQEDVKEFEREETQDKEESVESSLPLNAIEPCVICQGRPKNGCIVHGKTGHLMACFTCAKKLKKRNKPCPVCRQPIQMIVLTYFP
HIF-2a conf: confirmation of HIF-2a inhibitors; inhibition, % at 18.8 µM; 56% of 1,800 active; 786-0 RCC cells, HIF-2a luciferase reporter luminescence, overnight; shares compounds with HIF-2a block;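 active means mean inhibition across four replicates of at least 40 percent at the single tested concentration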
HIF-1a counter: HIF-1a inhibition counter-screen for HIF-2a hits | shares compounds with HIF-2a block | MiaPaCa-2 HIF-1a luciferase reporter, desferoxamine, overnight | inhibition, % at 18.8 µM | 72% of 1,800 active;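 active means mean inhibition of the reporter signal across four replicates at the single tested dose of 50% or more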
* hit, by the source's call; i = inactive; · = no result given.

SMILES | TROY NFkB inh | HIF-2a block | KKLEB cytotox | Peg3 prom inh | CF NFkB inh | TWEAK-Fn14 inh | HIF-2a conf | HIF-1a counter | others
O=C(N/N=C\c1c(O)ccc2ccccc12)c1ccc(S(=O)(=O)N2CCCCC2)cc1 | 5 | 29 | -35 | 64* | 9 | -2 | · | · | Mdm2-MdmX confirm=87*
CCOc1ccc(C(C)=O)cc1Cn1c(=O)oc2ccccc21 | -3 | 7 | -2 | 17 | 0 | 6 | · | ·
Cc1cccc(OCC(O)CN2CCNCC2)c1 (centres undefined) | 7 | 14 | -10 | 8 | 1 | 1 | · | ·
O=C(Nc1cccc(C(F)(F)F)c1)c1ccc2sc([C@H]3C[C@H](O)[C@@H](CO)O3)nc2c1 | 28 | -45 | 4 | -2 | 3 | 40 | · | ·
O=c1cc(-c2ccco2)oc2c1ccc1ccccc12 | -47 | -10 | -10 | 6 | -54 | -26 | · | ·
CC(NC(=O)c1ccco1)C(=O)N1CCN(c2cccc(C(F)(F)F)c2)CC1 (centres undefined) | 4 | -1 | -20 | 18 | 12 | 4 | · | ·
O=C(CNS(=O)(=O)Cc1ccccc1)NCc1ccccc1 | -5 | 7 | 13 | -4 | -3 | 14 | · | ·
CCOC(=O)c1nnc(-c2cccs2)nc1Oc1ccc(Cl)cc1 | -11 | 42* | 0 | 27 | -6 | 4 | 24 | 17
O=C1C2C3CC(C(Br)C3Br)C2C(=O)N1c1nccs1 (centres undefined) | -5 | 11 | -5 | -3 | -1 | 2 | · | ·
Cn1c(=O)c([N+](=O)[O-])c(Cl)c2ccccc21 | 23 | 97* | -50* | 105* | 72* | -21 | 83* | 106*
CN(C)CCn1c2ccccc2c2nc3ccc([N+](=O)[O-])cc3cc21 | -116 | -70 | 1 | -11 | -81 | -71 | · | · | Mdm2-MdmX confirm=102*
Cc1ccc(-n2ncc(Br)c(Br)c2=O)cc1 | 69* | 92* | -36 | 102* | 69* | 78* | 99* | 102*
COc1cc2c3nnc(-c4ccc(F)cc4)c-3cn(Cc3ccccc3)c2cc1OC | -133 | -24 | 11 | 103* | -348 | i | · | · | Mdm2-MdmX confirm=103*
COC(=O)[C@@]1(Cc2ccccc2)[C@H]2C(=O)N(Cc3ccccc3)C(=O)[C@H]2[C@H]2CN=C(SCc3ccc(Cl)cc3)N21 | 2 | 17 | -9 | 0 | 9 | 3 | · | · | Mdm2-MdmX confirm=103*
CCN(c1ccc(C(=O)CN2C(=O)NC3(CCOc4ccccc43)C2=O)cc1)S(C)(=O)=O (centres undefined) | -5 | 19 | -16 | -13 | 4 | 1 | · | ·
c1ccc(N2CCN(c3nc4cc5c(cc4s3)OCO5)CC2)cc1 | -20 | -244 | -2 | -249 | -8 | 17 | · | ·
O=C(Cc1coc2cc3c(cc12)CCC3)OCC(=O)N1CCCC1=O | 59* | 80* | -16 | 28 | 35 | 83* | 77* | 83*
O=C(NCCc1ccccc1F)C1CC(=O)N(c2ccc3c(c2)OCCO3)C1 (centres undefined) | 7 | 4 | 4 | 1 | -2 | 10 | · | ·
CCN(CC)CCOc1ccc(Br)cc1 | -8 | 11 | -4 | 10 | -5 | 0 | · | ·
Cn1cc([N+](=O)[O-])c(C(=O)Nc2nc(-c3ccc(Cl)cc3)cs2)n1 | 7 | 94* | -95* | 106* | 89* | 12 | 86* | 105*
COC(=O)c1ccccc1-n1c(CCC(=O)O)ccc1-c1ccc(F)cc1 | -17 | -10 | 8 | 18 | -2 | 5 | · | ·
CCOC(=O)Cn1cc(/C=C/[N+](=O)[O-])c2ccccc21 | 18 | 77* | -2 | 40 | -5 | 11 | 60* | 22
CC(=O)Nc1cccc(NC(=S)Nc2cccc3ccccc23)c1 | 3 | -213 | -12 | -274 | -24 | -6 | · | ·
COc1ccc2cc1Oc1ccc(cc1)C[C@H]1c3cc(c(OC)cc3CCN1C)Oc1c(OC)c(OC)cc3c1[C@@H](C2)N(C)CC3 | 0 | 7 | 19 | 52* | 6 | -6 | · | · | Mdm2-MdmX confirm=100*
COCC(C)n1c(C)cc(C(=O)COC(=O)c2cc(=O)[nH]c3ccccc23)c1C (centres undefined) | 83* | 43* | -3 | 52* | 4 | 88* | 45* | 36
SMILES | TROY NFkB inh | HIF-2a block | KKLEB cytotox | Peg3 prom inh | CF NFkB inh | TWEAK-Fn14 inh | HIF-2a conf | HIF-1a counter | others
CCCCN(CC)Cc1ccc(CNC(=S)Nc2ccc(C)cc2Cl)o1 | 42 | 84* | -8 | -10 | 3 | 74* | 60* | 60*
CCCNC(=O)C1(C)CCCN(C(=O)c2ccc3ccccc3c2)C1 (centres undefined) | 6 | 8 | -1 | -8 | 13 | 7 | · | ·
O=[N+]([O-])c1nn(-c2ccc3c(c2)OCCO3)n(O)c1=Nc1ccccc1 | 88* | 82* | 28 | 76* | -18 | 104* | 90* | 100* | Mdm2-MdmX confirm=95*
O=C(COc1ccc2ccc(=O)oc2c1)NCCCn1ccnc1 | 0 | 10 | 7 | -3 | -8 | 19 | · | ·
O=C(NN=Cc1c(O)ccc2ccccc12)c1ccc2c(c1)OCO2 | 6 | -65 | -14 | 15 | 4 | -14 | · | · | Mdm2-MdmX confirm=88*
COCCCNC(=O)c1ccc2c(=O)n(Cc3ccc(Cl)cc3)c(=S)[nH]c2c1 | -32 | -5 | -2 | 9 | -2 | -29 | · | ·
CN(C)/C=C/c1c([N+](=O)[O-])c2ccc(O)cc2n1-c1ccccc1 | 18 | 28 | -3 | 52* | 84* | 48 | · | · | Mdm2-MdmX confirm=90*
Cc1c(/C(O)=C2/C(=O)C(=O)N(CCN3CCOCC3)C2c2ccccn2)cnn1-c1ccccc1 (centres undefined) | 85* | 73* | -3 | 33 | -1 | 92* | 40* | 59*
Cc1cc(C)n(C(=O)/C(C#N)=N/Nc2cc(Cl)cc(Cl)c2)n1 | 68* | 5 | -62* | 34 | 57* | 51* | · | · | Mdm2-MdmX confirm=95*
Cc1cccc(C(=O)N2CCCC(CCC(=O)N3CCN(c4ccccn4)CC3)C2)c1 (centres undefined) | 14 | 13 | -12 | 21 | 3 | 2 | · | ·
Cc1cc(SC#N)cc(C)c1NC(=O)CCl | -21 | 46* | -31 | 28 | 49 | 9 | 54* | 26
COc1ccc(Oc2c(Cl)cnn(-c3ccc(Cl)c(Cl)c3)c2=O)cc1 | 7 | 84* | 3 | 65* | -20 | 2 | 8 | 104*
C=CCc1cccc2cc(C(=O)Nc3ccc(F)cc3)c(=O)oc12 | -47 | -137 | 3 | -125 | -19 | -19 | · | ·

Source: PubChem (Sanford-Burnham Center for Chemical Genomics)
